Source: PubChem BioAssay AID1259415 (National Center for Advancing Translational Sciences (NCATS), 2018)
The whole screen tested about 410,000 compounds, of which about 18,000 (4.4%) were called active. About 7% were inconclusive and are not listed. Cut-off read from the data, not from the text of the source: active = activity change below about -60%; inconclusive = no clear call, values can overlap the other calls; inactive = above about -39%. Shown is part of a subset that was picked to be rich in actives.

Assay: qHTS Assay for inhibitors of the human cytomegalovirus (HCMV)
Details: HFF cells, HCMV-luciferase reporter, 72 h; at 57.5 µM; hits give low values
Summary of the method: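 Screen run at 2 compound doses on HFFs infected with reporter HCMV, MOI 1 PFU/cell. Luciferase activity from cell lysates at 72 h post infection gave inhibition relative to buffer-only and Salinomycin wells.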
% is set by controls: 0 for no effect and ±100 for the full control effect.

Row | Structure (SMILES) | activity change, negative = inhibition
1 | COc1cc(C(=O)Nc2cc(C(F)(F)F)ccc2-n2cncn2)cc(OC)c1OC | -20% (inactive)
2 | Cc1ccc(Cn2c(CCCNC(=O)C3CCCCC3)nc3ccccc32)cc1 | -11.7% (inactive)
3 | NN=C(NN=Cc1ccccc1)c1ccccc1 | 49.5% (inactive)
4 | Cc1cccc2c(=O)cc(CSc3ccccc3NC(=O)C(C)C)[nH]c12 | 45.6% (inactive)
5 | Cc1cccc(N2CCN(C(=O)CCSCc3ccccc3F)CC2)c1C | 11.2% (inactive)
6 | O=C(NCCN1C(=O)S/C(=C\c2cccnc2)C1=O)c1ccc(S(=O)(=O)N2CCCC2)cc1 | 3.64% (inactive)
7 | COc1ccc2c3c([nH]c2c1)[C@@H](CO)N(C(=O)C1CC1)CC31CCN(Cc2nccs2)CC1 | -2.14% (inactive)
8 | Cc1ccc(Nc2c(-c3ccc(Cl)cc3)nc3sccn23)c(C)c1 | -23.6% (inactive)
9 | CCOC(=O)C1=C(c2ccccc2)O/C(=C(/C(=O)OC)C(F)(F)F)S1 | 34.3% (inactive)
10 | CCOC(=O)c1c(CC(C)C)csc1/N=C/C1=C(O)CCCC1=O | -98.2% (active)
11 | CCC(=O)Nc1cccc(NC(=O)CSc2nnc(-c3ccc(NS(C)(=O)=O)cc3)n2C)c1 | -2.35% (inactive)
12 | C=CCn1cc(-c2cccc(C(F)(F)F)c2)cc(C#N)c1=O | -25.4% (inactive)
13 | O=c1c2ccccc2ncn1CCCCOc1ccccc1F | -105% (active)
14 | CC1(C(=O)NNC(=S)NCC2CCCO2)CC1(Cl)Cl (centres undefined) | -5.76% (inactive)
15 | COc1ccc(-c2nn3c(-c4ccc(OC)cc4)nnc3c3ccccc23)cc1 | 7.26% (inactive)
16 | CCCCNC(=O)c1nc2cc(C)c(C)cc2nc1-c1ccc(OC)cc1 | 9.19% (inactive)
17 | O=C(N/N=C/c1ccccn1)c1cccc(NC(=O)c2ccc(Cl)cc2)c1 | -69.8% (active)
18 | O=C(CCNc1n[nH]c(=O)[nH]c1=O)N/N=C\c1ccc(Br)cc1 | 0% (inactive)
19 | O=C(CCC1N=C2c3ccccc3N=C(SCc3ccccc3F)N2C1=O)NCCc1ccccc1 (centres undefined) | -29% (inactive)
20 | CSc1ncccc1C(=O)NCC(c1ccco1)N1CCCCC1 (centres undefined) | -4.3% (inactive)
21 | CCOC(=O)C1CCN(c2csc3ccc(C)cc3c2=O)CC1 | -4.71% (inactive)
22 | COc1ccc(Cl)cc1S(=O)(=O)N1CCC(c2ccncc2)CC1 | -32.1% (inactive)
23 | CC[C@]1(O)CC2CN(CCc3c([nH]c4ccccc34)[C@@](C(=O)OC)(c3cc4c(cc3OC)N(C=O)[C@H]3[C@@](O)(C(=O)OC)[C@H](OC(C)=O)[C@]5(CC)C=CCN6CC[C@]43[C@@H]65)C2)C1 (some centres undefined) | -100% (active)
24 | COc1ccc(N2CCN(S(=O)(=O)c3ccc(-c4coc(C)n4)cc3)CC2)cc1 | -11.2% (inactive)
